# CatB mix inh = inhibitors of human cathepsin B in compound mixtures. inhibition, %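 (ten-compound pools at 5 µM per compound and 50 µM total)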. P07858. Purified cathepsin B, AMC dipeptide fluorescence. AID 488. 62,000 compounds, 0.06% hits; in the data active = inhibition above about 22%, passing the limit was not always enough; inconclusive = no clear call, values can overlap the other calls;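 also: 0% = enzyme without compound and 100% = no enzyme blank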
# SKBR3 24h inh = SK-BR-3 proliferation inhibitors; SK-BR-3 viability, CellTiter-Glo ATP luminescence, 24 h; active compounds read low; viability, % at 10 µM; 41,000 compounds, 0.47% hits; AID 847;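 active = viability at or below the median of all test compounds minus 3 SD, in both replicates if run twice, cut at about 45% in these data; inconclusive = duplicate replicates that disagree with each other; inactive = viability above that cutoff in every replicate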;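 also: 100% = median untreated cell wells and 0% = median positive control drug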
# CatB block = inhibitors of human cathepsin B; AID 453; P07858; purified cathepsin B, fluorogenic substrate, fluorescence; 63,000 compounds, 0.1% hits; inhibition, %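 (tested at 10 µM)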; in the data active = inhibition above about 21%;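 also: 0% = enzyme with no compound and 100% = no enzyme blank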
# Her2 expr inh = lowers expression of human Her2 kinase. P04626. SKBR-3 HER2 protein level, AlphaScreen, 18-24 h; active compounds read low. HER2 level % of control, % at 10 µM. AID 645. 65,000 compounds, 0.69% hits;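 active = HER2 level under 5% of the carrier-only control; inconclusive = no clear call, values can overlap the other calls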;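 also: 100% = DMSO carrier and 0% = 500 nM PU-H71 HSP90 inhibitor; lower value means stronger loss of Her2 protein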
# CatS block = human cathepsin S inhibition; recombinant cathepsin S, AMC dipeptide fluorescence, pooled mixtures; 62,000 compounds, 0.06% hits; P25774; inhibition, %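 (tested at 5 µM per compound within 10-compound mixtures)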; in the data active = inhibition above about 32%, passing the limit was not always enough; inconclusive = no clear call, values can overlap the other calls;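 also: 0% = enzyme without compound and 100% = blank without enzyme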
# Target sequence (P25774 115-331 limits assumed): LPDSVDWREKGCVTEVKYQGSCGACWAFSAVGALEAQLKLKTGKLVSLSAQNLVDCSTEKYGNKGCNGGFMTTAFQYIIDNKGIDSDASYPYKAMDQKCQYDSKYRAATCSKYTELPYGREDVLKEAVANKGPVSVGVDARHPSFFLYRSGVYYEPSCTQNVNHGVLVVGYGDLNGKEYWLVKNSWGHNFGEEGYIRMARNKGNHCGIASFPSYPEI
# CatL block = blocks human cathepsin L protease activity | P07711 | purified cathepsin L, fluorogenic substrate, fluorescence | inhibition, %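 (tested at 10 µM)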 | 58,000 compounds, 0.17% hits | AID 460; in the data active = inhibition above about 45%;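 also: 0% = enzyme with no compound and 100% = no enzyme blank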
# Target sequence (P07711 114-288 limits assumed): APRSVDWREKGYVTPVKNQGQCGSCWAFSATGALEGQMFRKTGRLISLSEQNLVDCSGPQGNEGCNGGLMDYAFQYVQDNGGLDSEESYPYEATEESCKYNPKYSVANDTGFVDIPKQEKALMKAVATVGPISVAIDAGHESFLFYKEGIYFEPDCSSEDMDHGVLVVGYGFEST
# Target sequence (P07711 292-333 limits assumed): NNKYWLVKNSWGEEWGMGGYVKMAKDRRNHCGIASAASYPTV
# The depositor's hits bear a star; ? = inconclusive; nt = no result given. Only some compounds are listed: those with a hit (about 1.1% of all), similar ones and a draw of the others.
SMILES,CatB mix inh,SKBR3 24h inh,CatB block,Her2 expr inh,CatS block,CatL block
Cc1noc(/C=C/N(C)C)c1S(=O)(=O)N1CCN(c2ccccc2)CC1,0,nt,2,95,-3,53*
O=c1c2ccccc2c2ccccc2c(=O)n1Cc1ccco1,-1,100,2,99,-1,18
CC1(C)NC(C)(C)C(O)(C(N)=O)C1=O (stereo unspecified),0,73,-2,49,-6,0
CCOC(=O)CSc1nnc(CNC(=O)c2ccco2)n1C,7,88,-8,74,1,3
COc1nc(N2CCCCCC2)nc(N2CCCCCC2)n1,3,71,4,109,-4,1
Nc1nonc1-c1noc(N2CCCCC2)n1,6,85,24*,104,0,36
CC(=O)NC(Cc1c[nH]c2ccccc12)C(=O)OCC(=O)Nc1ccc2c(c1)OCO2 (stereo unspecified),0,nt,4,-33*,3,nt
O=C(CCCSc1nc2sc3c(c2c(=O)[nH]1)CCC3)NCCO,3,nt,-2,92,-5,-2
Nc1nc2n(n1)C(c1cccs1)CC(c1ccc(Br)cc1)N2 (stereo unspecified),nt,134,-3,-20*,nt,-25
CCOC(=O)N1CCN(C(=O)C(NC(=O)c2ccc(CC)cc2)C(C)C)CC1 (stereo unspecified),3,74,-1,nt,8,16
O=C1c2ccccc2CC1Sc1nnc(-c2ccccn2)o1 (stereo unspecified),-3,91,0,85,0,25
CCOC(=O)c1cc2occc2n1CC(=O)Nc1ccc(OC)cc1OC,5,nt,3,135,8,2
Cc1cc(-c2nnco2)c(C)n1-c1ccc(F)cc1,1,84,-3,4.7*,0,4
CCOC(=O)C(NC(C)=O)(N1CCc2ccccc2C1)C(F)(F)F (stereo unspecified),-3,87,1,-18*,6,3
COc1ccc(-c2cc3nc4n(c(=O)c3s2)CCOC4)cc1,nt,108,-7,99,nt,-178
COC(=O)c1sc2cnccc2c1N,-3,nt,-4,159,0,-103
CCC(C)[C@@H](NC(=O)OC(C)(C)C)c1nnc(S(=O)(=O)Cc2cccc(C)c2)o1 (stereo partly specified),23*,21*,34*,-17*,3,76*
O=C(CC(c1ccccc1)c1ccco1)N1CCOCC1 (stereo unspecified),7,112,8,110,59*,18
COc1ccc(-n2c(=O)c3c4c(sc3n3c(C)nnc23)CC(C)CC4)cc1 (stereo unspecified),nt,80,0,94,nt,31
Cc1nc(NC(=O)c2ccco2)sc1C(=O)Nc1ccc(Br)cc1,2,nt,1,-3.0*,-5,-15
CCc1ccccc1N(C(=O)c1cccs1)C1C=CS(=O)(=O)C1 (stereo unspecified),3,nt,7,122,11,7
COc1ccc(OC)c(S(=O)(=O)Nc2ccc(C(N)=O)cc2)c1,7,94,5,139,23,6
COc1cccc(Cn2c(-c3nonc3N)nc3ccccc32)c1,15,83,39*,93,-1,50*
O=C(CSc1c2c(nc3ccc(Cl)cc13)CCCC2)N1CCN(C(=O)c2ccco2)CC1,3,97,1,-5.2*,6,8
CCc1ccc(C2CC(=O)N3CN(c4ccccc4)CSC3=C2C#N)cc1 (stereo unspecified),4,nt,3,-18*,5,0
SMILES,CatB mix inh,SKBR3 24h inh,CatB block,Her2 expr inh,CatS block,CatL block
CC(=O)N1CCc2cc(Br)cc(S(=O)(=O)N3CCCCCC3)c21,2,41*,2,106,-6,4
COc1cccc(C(=O)Oc2cc(N)n(S(=O)(=O)c3ccc(C)cc3)n2)c1OC,9,89,13,89,12,16
CCc1ccc(NC(=O)N(CCN2CCOCC2)C2CCN(C(C)=O)CC2)cc1,8,nt,-4,-27*,-3,3
CCOC(=O)CNC(=O)CSc1ncnc2c1cnn2Cc1ccccc1,1,131,2,-18*,10,4
Cc1ccc(C(CC(=O)c2ccco2)SCCO)cc1 (stereo unspecified),2,101,-1,-1.4*,1,nt
C=COCCn1c(-c2nonc2N)nc2ccccc21,55*,94,15,80,?,86*
CCOc1ccccc1-n1c(SCC(=O)Nc2ccc(CC)cc2)nc2n[nH]c(C)c2c1=N,nt,30*,nt,25,nt,nt
N#CCCCSc1nnnn1-c1cccc(Cl)c1,-4,88,-1,101,0,31
N=c1c2c(-c3ccccc3)c(-c3ccccc3)n(Cc3ccccc3)c2ncn1CCCn1ccnc1,nt,51,-3,3.3*,nt,32
CCOCCCn1c(SCC(=O)NC(C)C)nc2ccccc2c1=O,6,nt,-7,109,-4,-4
CCOC(=O)c1cccc(NC(=O)CNC(=O)C2CCCCC2)c1,-3,103,-2,104,-1,-2
Cc1nc2ccccn2c1C(=O)NCc1cccnc1,2,95,2,96,-1,-2
CCCCCn1c(CN2CCCCC2C)nc2c1c(=O)n(C)c(=O)n2C (stereo unspecified),2,79,3,79,1,10
Cc1ccc2nsnc2c1S(=O)(=O)N1CCN(C(=O)C2CCCO2)CC1 (stereo unspecified),4,37*,5,140,4,1
c1ccc(-c2nnc3sc(-c4csc5c4CCCC5)nn23)cc1,5,57,7,83,14,14
COC(=O)c1ccc2c(c1)NC(=O)C(N1CCCC1)S2 (stereo unspecified),2,nt,6,115,5,63*
CCC(C(=O)NC1CCCC1)N(C(=O)Cn1nnc(-c2ccc(C)o2)n1)c1cnc2ccccc2c1 (stereo unspecified),4,nt,-1,-8.5*,10,-1
N=c1c2c(-c3ccccc3)c(-c3ccccc3)n(Cc3ccco3)c2ncn1Cc1ccco1,1,nt,6,4.4*,4,nt
COc1ccc(N2C(=O)CC(Sc3nnc(-c4ccccc4)o3)C2=O)cc1 (stereo unspecified),-1,nt,-2,-18*,-5,nt
COc1ccccc1-n1c(SCC(=O)NC(C)(C)C)nc(O)cc1=O,-1,105,2,-39*,8,-4
COc1ccc2c(=O)c3c(=O)n(Cc4ccco4)c(-c4cc(OC)c(OC)c(OC)c4)nc3oc2c1,1,27*,3,15,-6,-3
O=C(NCCCc1ccccc1)c1ccncc1,4,93,6,-5.5*,9,18
CCCCN(CC)CCCNC(=O)c1cc2c(=O)n(C)c3ccccc3c2n1C,4,nt,-2,83,16,11
COc1ccc(NCc2nnc(SCC(=O)c3ccc(OC)cc3)n2C)cc1,5,75,0,-43*,-4,0

# Screening data (PubChem)
